The whole screen tested about 65,000 compounds, of which about 2,100 (3.2%) showed an effect of 50% or more. The median lay at about -52%. The entries come from a sample that favours strong results as a whole.
Test system: Plasmodium falciparum
Assay: Screen against P. falciparum Asexual Blood Stage (ABS), at 5uM
Type: functional, Dd2
Settings: tested at 5 uM

Row | SMILES | INHIBITION [%]
1 | c1cncc(N2CCCC3(CCN(CCN4CCCC4)CC3)C2)c1 | 92
2 | CC1=N[C@@]2(CC[C@@H]3CN(CC(C)C)C[C@@H]32)C(=O)N1 | -40.1
3 | CCNc1ccnc(CN2CCCC2C(=O)Nc2nccs2)c1 (configuration not stated) | 95.1
4 | Cc1noc(C)c1CN1CC[C@@H]2O[C@H](COCC(C)C)CC[C@@H]21 | -31.3
5 | CN(Cc1n[nH]c2c1CCCC2)c1nc(C2CC2)nc2c1CCNCC2 | 89.5
6 | c1ccc(CO[C@@H]2C[C@H]3CN(c4ncccn4)CCN3C2)cc1 | -95.6
7 | Cc1ccc(-c2ccnc3cc(CC(=O)N4CCN(C)CC4)nn23)cc1 | -116
8 | NCC1Cc2cc(Cl)cc(-c3cncc(C(=O)N4CCCCC4)n3)c2O1 (configuration not stated) | 76
9 | CN(C)C(=O)CN1CC=C(c2cnn(Cc3ccccc3)c2)CC1 | -52.4
10 | CCc1nc(-c2ccc(NC(=O)N3CCC4(CC3)OCCO4)cc2)no1 | 30.5
11 | Cc1ccc2c(CC(=O)N3C[C@@H](O)[C@H](N(C)C)C3)coc2c1 | 9.22
12 | COCCN1CCc2cc(C(=O)NC(C)C)c(NCC(C)C)nc2CC1 | 78.9
13 | Fc1cnccc1CN1CCC2(CCNCC2)C1 | -66.9
14 | N#Cc1cccc(S(=O)(=O)Nc2c(F)cccc2N2CCCC2)c1 | 74.1
15 | Cc1cccc(CO[C@@H]2CC[C@H]3[C@H]2OCCN3Cc2ccoc2)n1 | -50.4
16 | Cc1cc(N2CCCN(CCc3ccccc3)CC2)ccn1 | 87
17 | O=C1C[C@H]2[C@@H](CCN2Cc2ccccn2)N1CCN1CCOCC1 | 27.7
18 | O=C(CCN1CCCC1c1cccc2c1OCCO2)N1CCCCC1 (configuration not stated) | 73.2
19 | CCC(C)N1CCC(Oc2ccc(C(=O)NCCN(C)C)cc2Cl)CC1 (configuration not stated) | 79.7
20 | Cc1cccc(CN2CCN3C(=O)NC[C@H]3C2)n1 | -4.56
21 | CC(C)CN1CCC2(CC1)CN(C(=O)C(C)C)C2 | -69.1
22 | COCCCN1CCCC12CCN(c1ncccn1)CC2 | -22.9
23 | c1ccc(CN2CCOC3CNCC[C@H]32)cc1 (some centres not stated) | 23.5
24 | Cc1cc(CN2CC[C@H]3C[C@@H](c4nc(C5CC5)cs4)O[C@@H]3C2)no1 | 6.98

Row | SMILES | INHIBITION [%]
25 | Clc1ccc(C2(CNC3=NCCN3)CC2)cc1 | 83.2
26 | Cc1noc(C)c1CN1C[C@H](OCC(=O)N(C)C)[C@H]2COC[C@H]21 | -85.8
27 | CCC(O)CN1CCN(C(=O)Cc2cc(C)ccc2OC)CC1 (configuration not stated) | -68.2
28 | c1cncc(COC[C@H]2CC[C@H]3[C@H](CCN3Cc3cccs3)O2)c1 | -174
29 | CN1C(Cn2cccn2)C[C@@H]2CN(Cc3ccccn3)CC[C@@H]21 (some centres not stated) | 41.6
30 | Cc1cccc2[nH]c(-c3cn(C4CCNCC4)nn3)nc12 | 73.5
31 | COc1c(Br)cc(Br)cc1CNC(C)Cn1cccn1 (configuration not stated) | 17.9
32 | CN(C)C[C@H]1C[C@@H]2CN(Cc3ccoc3)C[C@@H]2O1 | 20.7
33 | COc1ccc2[nH]c(CNc3cc(C4CCNCC4)nc(C)n3)cc2c1 | 84.1
34 | Cc1cc(N(C)C)nc(C2CCCNC2)n1 (configuration not stated) | -54.7
35 | c1ccc(N2CCCC3(CCN(Cc4cccs4)C3)C2)nc1 (configuration not stated) | 73.4
36 | CC[C@H]1CN2CC[C@H]1C[C@@H]2CNCc1ccc(N(C)C)cc1 | 62.8
37 | CC(C)OCCN(C)CC(c1cccs1)N1CCOCC1 (configuration not stated) | 79.9
38 | CCOCC(O)CN1CCN(C(=O)Cc2ccc3c(c2)CCC3)CC1 (configuration not stated) | 69.6
39 | Cc1nc(NCC23CCCN2CCC3)cc(C2CCCNC2)n1 (configuration not stated) | -54.3
40 | O=C(NCC1CC1)[C@@H]1C[C@@H]2OCCN[C@@H]2C1 | -55.3
41 | Cc1cc(CN2CCO[C@H]3[C@H](OCc4csc(C)n4)CC[C@@H]32)no1 | -73.3
42 | Cc1cccc(NC(=O)c2cccc(OCc3nnnn3C)c2)n1 | 80.7
43 | COc1ncccc1CN1C[C@H]2CCN(c3ncccn3)C[C@H]2C1 | -39
44 | c1cncc(NCCNC2CCCNC2)c1 (configuration not stated) | -1.26
45 | COc1ccc(C(=O)C2CCCN(CCc3ccccc3)C2)c(OC)c1 (configuration not stated) | 71.8
46 | CCn1ccnc1CN1CCNCC1C (configuration not stated) | -43.7
47 | CC(C)N(Cc1ccccn1)Cc1nc2c(cnn2C)c(=O)[nH]1 | 74.2
48 | CC(C)CN1CCC(NCCNc2cccnc2)CC1 | 79.1

Row | SMILES | INHIBITION [%]
49 | CC(C)c1cc(N2CC[C@H](F)C2)n2nccc2n1 | 70.9
50 | Cc1ccc(CNCc2cccc3cccnc23)c(OC2CCOC2)c1 (configuration not stated) | 85.4
51 | O=C(C1CCCC1)N1C[C@@H]2CCNC[C@@H]21 | -78.2
52 | NCC1Cc2cccc(-c3ccc(O)c(F)c3)c2O1 (configuration not stated) | 82.9
53 | CN1CCc2c(C#N)c(NCCCO)n3cnnc3c2C1 | -82.4
54 | Cc1cc(C(=O)N[C@H]2COC[C@@H]2N2CCOCC2)c2ccc(F)cc2n1 | -31.3
55 | Fc1ccccc1CO[C@@H]1C[C@H]2CN(c3ncccn3)CCN2C1 | -67.9
56 | CN(C)CCN1CCN(Cc2nccs2)Cc2cccnc21 | 5.69
57 | CNC(=O)C1CCC2(CCNCC2)C1 (configuration not stated) | -92
58 | O=C(c1ccco1)N1C[C@H]2CCCN(Cc3ccncc3)[C@H]2C1 | -19.6
59 | Cc1nn(C)c2nc(N3CCCCC3c3cccnc3)sc12 (configuration not stated) | -114
60 | Cc1n[nH]c(C)c1CNC(=O)c1cn(CCC2CCCCN2)nn1 (configuration not stated) | -24.9
61 | Cc1ccc2c(c1)C1(CCNCC1)CC2NCCO (configuration not stated) | -23.2
62 | O=C([C@@H]1Cc2[nH]cnc2CN1Cc1cc2ccccc2o1)N1CCCC1 | 95
63 | CS(=O)(=O)CC1(CNc2ccc(C#N)c(C(F)(F)F)c2)CC1 | -27
64 | COc1ccc(CCNCc2c(C)nn(C)c2N(C)C)cc1OC | 21.4
65 | O=C(c1ccco1)N1CCN2C[C@H](OCc3cccnc3)C[C@H]2C1 | -180
66 | O=C1[C@H]2CN(Cc3ccncc3)C[C@H]2CN1c1ccsc1 | -92.9
67 | CN(C)C(=O)CN1CCN(c2ncccn2)[C@@H]2CS(=O)(=O)C[C@@H]21 | -100
68 | COc1ccc(CN2C[C@H]3C[C@H](CN(C)C)O[C@H]3C2)cc1 | 79.6
69 | COC(=O)NCC1CCC2(CCNCC2)O1 (configuration not stated) | -44.6
70 | Cc1ccc(C(=O)N2C[C@H]3CN(Cc4csc(C)n4)C[C@H]3C2)cn1 | -173
71 | CCc1[nH]c2c(CNc3cc(C)nc(NC)n3)cc(C)cc2c1C | 85.1
72 | CC(C)C[C@H](N)COc1cccc(F)c1Oc1ccc(Cl)cc1 | 86.5

Reference: ChEMBL document CHEMBL4513216, “Probing the Open Global Health Chemical Diversity Library for Multistage-Active Starting Points for Next-Generation Antimalarials” (ACS Infect Dis, 2020)
